Assay results reported in PubChem BioAssay (NCATS).
“And” between values parts separate entries of the source, which are not always exact repeats. Identical values can stand only once. Records with an inconclusive call do not appear. The source made the active and inactive calls. Unless noted, calls follow the shape of the dose curve; as a rule, active = well fitted curve in the direction sought with a large enough effect; inconclusive = small, poorly fitted or top-dose-only effect, or another doubt; inactive = no such curve, though single readings can be large; an effect the other way counts as inactive or inconclusive.

Key:
[1] = MultiTox-Fluor Cytotoxicity Assay - LYMP1-001 - Live Cells (AID 947);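 also: 0% = DMSO only and full inhibition = tetraoctylammonium bromide control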
[2] = MultiTox-Fluor Cytotoxicity Assay - LYMP1-002 - Dead Cells (AID 960);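 also: 0% = DMSO and 100% = tetraoctylammonium bromide; nearly all actives have a fitted effect of over 60% in size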
Procedure, shortened: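 Human lymphoblastoid cells (LYMP1-002), 2500/well in complete medium, were exposed to compounds for 16 hr at 37 C. Dead-cell protease activity was read as bis-AAF-R110 fluorescence (Ex/Em 485/520), normalized to DMSO and 15 uM tetraoctylammonium bromide; AC50 from Hill fits.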

[3] = Cell Viability - LYMP2-009 (AID 968);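 also: series mostly up to about 92 µM; cells exposed to compound for 24 h at 37 °C; 0% = DMSO alone and the full-kill end = tetraoctylammonium bromide at 92 µM; nearly all actives have a fitted effect of over 55% in size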
[4] = Cell Viability - LYMP2-015 (AID 971);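 also: cells exposed to compound for 24 h; 0% = DMSO only and full effect = 92 µM tetraoctylammonium bromide; nearly all actives have a fitted effect of over 55% in size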
Procedure, shortened: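 Human lymphoblastoid cells (2500/well) in complete medium were preincubated 5 hr at 37 C, then compound-treated 24 hr at 37 C. Intracellular ATP was read by CellTiter-Glo luminescence after 30 min at room temperature; AC50 came from Hill-equation concentration-response fits.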

[5] = target: Estrogen receptor (Homo sapiens) (UniProt P03372); assay: qHTS assay for small molecule antagonists of estrogen receptor alpha signaling (AID 588513; active = well fitted curve in the direction sought with a large enough effect in the signal ratio, with a control signal flat, not every such curve was filed as active; the % refers to the signal ratio; also: % is scaled to controls: 0 for no effect and ±100 for the full control effect)
Sequence of Estrogen receptor (Homo sapiens) (P03372 whole entry, looked up): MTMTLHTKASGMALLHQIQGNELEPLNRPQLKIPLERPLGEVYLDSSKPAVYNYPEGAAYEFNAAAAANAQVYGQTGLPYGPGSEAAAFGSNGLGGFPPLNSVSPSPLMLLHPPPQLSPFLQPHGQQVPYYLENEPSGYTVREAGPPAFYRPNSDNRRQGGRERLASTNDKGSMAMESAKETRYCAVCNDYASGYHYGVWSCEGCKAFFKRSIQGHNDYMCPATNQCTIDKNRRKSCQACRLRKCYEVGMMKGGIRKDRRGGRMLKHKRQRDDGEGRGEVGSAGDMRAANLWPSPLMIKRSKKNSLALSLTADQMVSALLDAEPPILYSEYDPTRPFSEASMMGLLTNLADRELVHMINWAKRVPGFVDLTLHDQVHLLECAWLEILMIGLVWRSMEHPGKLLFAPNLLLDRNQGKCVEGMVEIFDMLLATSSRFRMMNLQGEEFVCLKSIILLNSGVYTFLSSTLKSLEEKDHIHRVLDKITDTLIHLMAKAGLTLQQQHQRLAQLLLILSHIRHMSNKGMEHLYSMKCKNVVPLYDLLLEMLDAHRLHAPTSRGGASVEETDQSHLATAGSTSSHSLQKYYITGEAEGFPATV
Procedure, shortened: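 Antagonist mode: inhibition of 0.5 nM 17-beta-estradiol-driven beta-lactamase reporter in HEK 293 ER-alpha-UAS-bla cells, 18 h at 37C, CCF4 readout after 2 h at RT. Normalised to estradiol and DMSO; titration fitted to Hill.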

[6] = target: Peroxisome proliferator-activated receptor gamma (Homo sapiens) (UniProt P37231); assay: qHTS assay for small molecule agonists of peroxisome proliferator-activated receptor gamma signaling (AID 588536; active = well fitted curve in the direction sought with a large enough effect in the signal ratio, with a control signal flat, not every such curve was filed as active; the % refers to the signal ratio;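 also: 0% = DMSO basal wells and 100% = rosiglitazone at 2 µM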)
Sequence of Peroxisome proliferator-activated receptor gamma (Homo sapiens) (P37231 whole entry, looked up): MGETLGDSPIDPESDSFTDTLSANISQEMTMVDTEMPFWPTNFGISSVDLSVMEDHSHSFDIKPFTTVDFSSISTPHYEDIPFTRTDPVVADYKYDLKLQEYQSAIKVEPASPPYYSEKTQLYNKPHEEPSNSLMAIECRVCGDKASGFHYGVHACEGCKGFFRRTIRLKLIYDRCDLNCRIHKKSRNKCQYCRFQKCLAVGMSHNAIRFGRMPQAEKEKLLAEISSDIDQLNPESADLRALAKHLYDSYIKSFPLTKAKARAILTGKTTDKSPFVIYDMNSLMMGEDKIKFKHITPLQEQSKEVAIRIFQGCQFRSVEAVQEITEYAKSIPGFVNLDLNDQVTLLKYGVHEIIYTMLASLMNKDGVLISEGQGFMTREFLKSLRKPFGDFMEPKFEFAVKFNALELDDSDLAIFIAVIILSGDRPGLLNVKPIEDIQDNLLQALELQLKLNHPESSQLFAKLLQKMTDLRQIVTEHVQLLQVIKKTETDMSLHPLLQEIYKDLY
Procedure, shortened: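 GeneBLAzer PPAR-gamma-UAS-bla HEK293 cells in 1% charcoal/dextran-treated FBS medium were treated 16 h at 37 C with compounds. Beta-lactamase activity was read by CCF4 ratio (460/530 nm). Response was normalized to 2 uM rosiglitazone (100%) and DMSO, then Hill-fitted for EC50 and efficacy.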

[7] = target: Vitamin D3 receptor (Homo sapiens) (UniProt P11473); assay: qHTS assay for small molecule agonists of vitamin D receptor signaling (AID 588543; calls by dose curve;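 also: 0% = DMSO basal and 100% = reference agonist control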)
Sequence of Vitamin D3 receptor (Homo sapiens) (P11473 whole entry, looked up): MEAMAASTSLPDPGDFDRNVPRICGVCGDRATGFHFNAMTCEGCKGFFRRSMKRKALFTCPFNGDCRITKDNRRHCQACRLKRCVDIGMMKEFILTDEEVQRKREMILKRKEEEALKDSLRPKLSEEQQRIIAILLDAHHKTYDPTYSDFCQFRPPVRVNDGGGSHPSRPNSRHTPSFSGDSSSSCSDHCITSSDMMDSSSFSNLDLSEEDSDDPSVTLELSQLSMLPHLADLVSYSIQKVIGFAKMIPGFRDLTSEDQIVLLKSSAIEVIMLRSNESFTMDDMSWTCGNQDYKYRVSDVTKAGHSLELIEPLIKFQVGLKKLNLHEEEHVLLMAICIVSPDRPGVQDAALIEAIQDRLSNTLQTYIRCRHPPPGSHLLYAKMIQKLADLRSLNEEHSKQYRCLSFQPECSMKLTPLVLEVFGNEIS
Procedure, shortened: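 Agonist-mode beta-lactamase reporter: HEK293T VDR-UAS-bla cells in charcoal-stripped 2% FBS, compound series 16 h 37 C, CCF4 2 h RT. EC50 from Hill fit, scaled against DMSO and 50 nM calcitriol control.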

[8] = qHTS assay for small molecule agonists of retinoid X receptor alpha signaling (AID 588544; calls by dose curve;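 as to activation: 0% = DMSO basal wells and 100% = reference agonist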); details: HEK293T RXRa-UAS-bla, beta-lactamase reporter, 18 h; 530 nm emission
[9] = target: Retinoic acid receptor RXR-alpha (Homo sapiens) (UniProt P19793); assay: as above
Sequence of Retinoic acid receptor RXR-alpha (Homo sapiens) (P19793 whole entry, looked up): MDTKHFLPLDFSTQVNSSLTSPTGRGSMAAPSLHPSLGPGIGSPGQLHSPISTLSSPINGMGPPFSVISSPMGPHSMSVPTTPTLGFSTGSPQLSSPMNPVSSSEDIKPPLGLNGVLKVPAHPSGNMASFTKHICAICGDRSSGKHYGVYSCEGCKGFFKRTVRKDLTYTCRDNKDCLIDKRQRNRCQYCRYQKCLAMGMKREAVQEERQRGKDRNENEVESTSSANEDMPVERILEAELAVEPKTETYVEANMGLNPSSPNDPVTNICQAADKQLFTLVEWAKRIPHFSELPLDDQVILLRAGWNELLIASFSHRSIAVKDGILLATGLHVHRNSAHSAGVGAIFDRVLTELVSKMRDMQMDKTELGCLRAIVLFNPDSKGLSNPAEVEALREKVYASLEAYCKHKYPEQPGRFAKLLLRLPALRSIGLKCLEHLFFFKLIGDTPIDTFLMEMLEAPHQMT

[10] = target: Thyroid hormone receptor beta (Homo sapiens) (UniProt P10828); assay: qHTS assay for small molecule antagonists of thyroid hormone receptor beta signaling (AID 588547; active = well fitted inhibition curve with a large enough effect in the signal ratio, with a control signal flat, not every such curve was filed as active; the % refers to the signal ratio;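 also: cells stimulated with 0.4 nM T3 agonist during compound exposure; series mostly up to about 77 µM; % is scaled to controls: 0 for no effect and ±100 for the full control effect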); details: TR-UAS-bla HEK293, beta-lactamase ratio, antagonist mode, 18 h
Sequence of Thyroid hormone receptor beta (Homo sapiens) (P10828 whole entry, looked up): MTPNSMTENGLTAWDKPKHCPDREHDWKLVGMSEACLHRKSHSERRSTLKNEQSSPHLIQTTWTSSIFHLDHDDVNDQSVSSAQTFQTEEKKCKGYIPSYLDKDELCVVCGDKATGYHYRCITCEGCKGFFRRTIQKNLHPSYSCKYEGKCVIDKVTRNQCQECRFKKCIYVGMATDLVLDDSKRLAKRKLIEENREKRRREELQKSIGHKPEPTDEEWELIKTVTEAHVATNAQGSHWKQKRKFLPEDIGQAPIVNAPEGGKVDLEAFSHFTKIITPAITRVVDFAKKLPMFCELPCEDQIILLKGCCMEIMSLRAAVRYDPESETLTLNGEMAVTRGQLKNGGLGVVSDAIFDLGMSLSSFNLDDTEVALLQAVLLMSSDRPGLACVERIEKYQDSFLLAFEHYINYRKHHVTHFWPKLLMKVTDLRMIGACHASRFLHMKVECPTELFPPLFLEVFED
Procedure, shortened: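 Inhibition of T3-driven (0.4nM final) beta-lactamase reporter activity was measured over 0.59 nM to 92 uM compound after 18 h at 37 C. The cells were GripTite HEK293 TR-UAS-bla in charcoal/dextran-stripped serum, with CCF4 ratio read-out and IC50 from Hill fits.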

[11] = qHTS assay for small molecule disruptors of the mitochondrial membrane potential - 1 hr assay (AID 651754; calls by dose curve; also: % is scaled to controls: 0 for no effect and ±100 for the full control effect; nearly all actives have a fitted effect of over 35% in size)
Procedure, shortened: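 HepG2 cells, attached overnight at 37C, were exposed to compound or DMSO vehicle for 1 hr at 37C, 5% CO2, then stained with Mito-MPS dye for 30 min. Red aggregate versus green monomer fluorescence reports membrane potential.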

[12] = qHTS assay for small molecule disruptors of the mitochondrial membrane potential - 5 hr assay (AID 651755; calls by dose curve; also: % is scaled to controls: 0 for no effect and ±100 for the full control effect; nearly all actives have a fitted effect of over 40% in size)
Procedure, shortened: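 HepG2, 2,000 cells/well, overnight attach; cpd or DMSO 5 hr, 37C/5% CO2; Mito-MPS 30 min 37C; fluor 490/535 + 540/590 nm.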

[13] = qHTS assay for small molecule antagonists of the retinoid-related orphan receptor gamma (ROR-gamma) signaling pathway - cell viability counter screen (AID 720652; active = well fitted curve in the direction sought with a large enough effect in the repeat runs; an effect the other way counts as inactive or inconclusive;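 also: CHO reporter cells with doxycycline-induced ROR-gamma expression; series mostly up to about 92 µM; compound exposure lasted 16 hr before ATP read; % is scaled to controls: 0 for no effect and ±100 for the full control effect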)
Procedure, shortened: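 Counter screen in CHO cells carrying TET-inducible ROR-gamma and an ROR response element-luciferase reporter; cells plated 5 hr, compound pinned, doxycycline added, then 16 hr at 37 C. Viability read as intracellular ATP by CellTiter-Glo luminescence.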

[14] = qHTS assay for small molecule activators of the p53 signaling pathway (AID 651743; active = well fitted activation curve with a large enough effect in the signal ratio, not every such curve was filed as active; the % refers to the signal ratio; also: series mostly up to about 92 µM; % of control where 0% means no effect); details: HCT-116 p53RE-bla, beta-lactamase FRET ratio, 16 h; activation: stronger effect = higher value
Procedure, shortened: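 Screen for p53 pathway agonists uses stably transfected p53RE-bla HCT-116 cells, 4,000 per well, treated 16 h at 37 C with compounds in DMSO.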

[15] = target: Tumor necrosis factor (Homo sapiens) (UniProt P01375); assay: qHTS assay to identify small molecules that stimulate Tumor Necrosis Factor-alpha (TNF-alpha) secretion (AID 651757; active = well fitted curve in the direction sought with a large enough effect in the signal ratio; the % refers to the signal ratio; also: 0% is about no effect)
Sequence of Tumor necrosis factor (Homo sapiens) (P01375 whole entry, looked up): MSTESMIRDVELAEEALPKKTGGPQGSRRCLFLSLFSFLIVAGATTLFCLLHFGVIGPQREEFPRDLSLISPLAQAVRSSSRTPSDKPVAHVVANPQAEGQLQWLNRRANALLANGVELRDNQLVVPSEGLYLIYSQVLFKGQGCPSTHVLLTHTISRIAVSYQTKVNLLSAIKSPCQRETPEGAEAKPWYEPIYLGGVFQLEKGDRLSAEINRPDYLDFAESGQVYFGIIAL
Procedure, shortened: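 THP-1 cells were exposed to compounds for 17 hrs at 37 C, after which secreted TNF-alpha was measured by homogeneous HTRF (TR-FRET) using cryptate- and XL665-labeled anti-TNF-alpha antibodies, read after 3 hr at room temperature.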

[16] = qHTS assay for environmental chemicals that activate the Aryl hydrocarbon Receptor (AhR) signaling pathway (AID 651777); details: 1A2-DRE human hepatoma cells, luciferase, 24 h; activation: stronger effect = higher value; also: % of control where 0% means no effect; nearly all actives have a fitted effect of over 15% in size
Procedure, shortened: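 Luminescence read-out: One-Glo added for 30 min at RT after 24 hr compound treatment (37 C, 5% CO2) of human hepatoma cells expressing a DRE/CYP1A2 promoter–luciferase reporter; increased signal indicates AhR activation.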

[17] = qHTS assay for small molecule agonists of the antioxidant response element (ARE) signaling pathway measured by Nrf2-dependant transcriptional activity (AID 720636; active = well fitted curve in the direction sought with a large enough effect in the repeat runs; an effect the other way counts as inactive or inconclusive;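 also: HepG2 cells with an ARE-driven luciferase reporter; % of control where 0% means no effect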)
Procedure, shortened: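 HepG2 ARE-luc reporter line, 1% dialyzed FBS; 6 hr attachment at 37 C, compound pinned in, 16 hr at 37 C/5% CO2; ONE-Glo, 30 min RT, luminescence read.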

[18] = target: Nuclear receptor subfamily 1 group I member 2 (Rattus norvegicus) (UniProt Q9R1A7); assay: qHTS assay for small molecule activators of the rat pregnane X receptor (rPXR) signaling pathway (AID 651751; call rule not given here; also: 0% is about no effect); details: rPXR reporter cells, luciferase (One-Glo), 24 h
Sequence of Nuclear receptor subfamily 1 group I member 2 (Rattus norvegicus) (Q9R1A7 whole entry, looked up): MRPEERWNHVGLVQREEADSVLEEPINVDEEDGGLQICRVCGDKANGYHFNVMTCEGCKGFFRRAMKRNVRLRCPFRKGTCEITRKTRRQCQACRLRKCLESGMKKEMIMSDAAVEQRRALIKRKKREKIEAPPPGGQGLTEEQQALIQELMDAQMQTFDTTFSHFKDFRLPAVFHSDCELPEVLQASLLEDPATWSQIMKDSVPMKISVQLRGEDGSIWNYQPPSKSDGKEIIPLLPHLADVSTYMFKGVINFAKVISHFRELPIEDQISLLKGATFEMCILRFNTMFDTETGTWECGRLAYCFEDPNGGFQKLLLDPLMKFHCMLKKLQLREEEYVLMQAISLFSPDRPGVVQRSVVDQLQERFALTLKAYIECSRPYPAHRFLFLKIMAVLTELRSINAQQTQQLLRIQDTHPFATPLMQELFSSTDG

[19] = qHTS assay for small molecule activators of the human pregnane X receptor (PXR) signaling pathway (AID 720659; call rule not given here; also: 0% is about no effect)
[20] = target: Cytochrome P450 3A4 (Homo sapiens) (UniProt P08684); assay: qHTS Assay for Inhibitors and Substrates of Cytochrome P450 3A4 (AID 884); also: series mostly up to about 57 µM; % is scaled to controls: 0 for no effect and ±100 for the full control effect; nearly all actives have a fitted effect of over 50% in size
Sequence of Cytochrome P450 3A4 (Homo sapiens) (P08684 whole entry, looked up): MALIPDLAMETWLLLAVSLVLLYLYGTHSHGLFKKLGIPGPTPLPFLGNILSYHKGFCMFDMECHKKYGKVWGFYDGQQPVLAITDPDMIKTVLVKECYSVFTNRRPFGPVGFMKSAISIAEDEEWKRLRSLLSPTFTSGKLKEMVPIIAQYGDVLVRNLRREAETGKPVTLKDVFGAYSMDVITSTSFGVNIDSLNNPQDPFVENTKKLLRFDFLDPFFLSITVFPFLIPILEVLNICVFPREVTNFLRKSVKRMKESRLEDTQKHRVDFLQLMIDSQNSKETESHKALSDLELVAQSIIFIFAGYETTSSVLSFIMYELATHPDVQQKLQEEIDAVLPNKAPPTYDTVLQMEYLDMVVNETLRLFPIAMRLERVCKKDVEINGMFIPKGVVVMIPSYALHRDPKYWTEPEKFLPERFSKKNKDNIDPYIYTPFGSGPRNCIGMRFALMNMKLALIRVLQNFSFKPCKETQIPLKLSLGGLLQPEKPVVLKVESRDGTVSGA
Procedure, shortened: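 20 nM human CYP3A4 with 25 uM Luciferin-PPXE (at KM) in 200 mM KPO4, preincubated 10 min with compound; NADPH regeneration started a 60 min RT reaction. Luciferin detected by luminescence, normalized to 57 uM ketoconazole as full inhibition.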

COc1ccc2nc(N)sc2c1
inactive: Potency [1] | Potency [2] | Potency [3] | Potency [4] | Potency [5] | outcome [6] | outcome [7] | outcome [9] | activity change % (negative = inhibition) [10] -0.575% and 14.1% | Potency [11] | Potency [12] | Potency [13]
-6.78% and -2.22%: max response [8]

C=CCOC(=O)c1ccccc1C(=O)OCC=C
-9.89% and -14.8%: max response [8]
inactive: Potency [1] | Potency [3] | Potency [4] | Potency [5] | outcome [6] | outcome [9] | activity change % (negative = inhibition) [10] -9.14% and 1.91% | activation [14] -0.242% and -1.19% | Potency [11] | Potency [12] | outcome [15] | activation [16] -0.581% and 2.86% | Potency [17] | Potency [13] | max response [18] -2.3% and 1.03% | outcome [19]

COc1c2ccoc2cc2oc(=O)ccc12
inactive: Potency [1] | Potency [2] | Potency [3] | Potency [4] | Potency [5] | outcome [7] | activity change % (negative = inhibition) [10] 16.2% | activation [14] 6.05% | Potency [11] | Potency [12] | outcome [15] | activation [16] 1.47% | Potency [17] | Potency [13] | max response [18] 2.12% | outcome [19]

O=NO
inactive: Potency [20] | Potency [1] | Potency [2] | Potency [3] | Potency [4] | outcome [6] | outcome [7] | outcome [9] | activity change % (negative = inhibition) [10] -1.68% and 1.18% | Potency [11] | Potency [12] | outcome [15] | activation [16] -0.432% and -1.54% | Potency [17] | Potency [13] | max response [18] 3.2% and 1.29% | outcome [19]
-10.7% and -17.9%: max response [8]

Nc1ccc(S(=O)(=O)O)cc1
inactive: Potency [20] | Potency [1] | Potency [2] | Potency [3] | Potency [4] | Potency [5] | outcome [6] | outcome [7] | outcome [9] | activity change % (negative = inhibition) [10] -11.7% and 17.4% | activation [14] 3.7% and 3.55% | Potency [11] | Potency [12] | outcome [15] | activation [16] -0.977% and -1% | Potency [17] | Potency [13] | max response [18] -3.61% and -1.3%
8.69% and -7.04%: max response [8]

CCO[Si](CCCN)(OCC)OCC
12.6% and -3.12%: max response [8]
inactive: Potency [20] | Potency [1] | Potency [2] | Potency [3] | Potency [4] | Potency [5] | outcome [6] | outcome [7] | outcome [9] | activation [14] -1.64% and -2.02% | Potency [11] | Potency [12] | outcome [15] | Potency [17] | Potency [13] | max response [18] -3.96% and 0.794% | outcome [19]

O=C(O)CC(C(=O)O)C(CC(=O)O)C(=O)O (centres undefined)
inactive: Potency [20] | Potency [1] | Potency [2] | Potency [3] | Potency [4] | Potency [5] | outcome [6] | outcome [7] | outcome [9] | activity change % (negative = inhibition) [10] -3.7% and -9.45% | activation [14] -3.49% and -0.408% | Potency [11] | Potency [12] | outcome [15] | activation [16] -0.527% and 0.126% | Potency [17] | Potency [13] | max response [18] -5.76% and 4.78% | outcome [19]
3.34% and -3.12%: max response [8]

Clc1cc(Cl)c(Cl)c(Cl)c1Cl
inactive: Potency [1] | Potency [2] | Potency [3] | Potency [4] | Potency [5] | outcome [7] | outcome [9] | activity change % (negative = inhibition) [10] 4.53% and 17.6% | activation [14] -3.68% and 2.1% | Potency [11] | Potency [12] | outcome [15] | activation [16] 0.277% and 2.12% | Potency [17] | Potency [13] | max response [18] 0.274% and 3.7% | outcome [19]
-1.44% and -10.6%: max response [8]

CCCCC(CC)CN (centres undefined)
-5.69% and -12.2%: max response [8]
inactive: Potency [20] | Potency [1] | Potency [2] | Potency [3] | Potency [4] | Potency [5] | outcome [6] | outcome [7] | outcome [9] | activity change % (negative = inhibition) [10] 20% and -6.26% | activation [14] -5.5% and 1.33% | Potency [11] | Potency [12] | outcome [15] | activation [16] 0.546% and 3.21% | Potency [17] | Potency [13] | max response [18] 1.98% and 0.48% | outcome [19]

COC(=O)c1ccc(C=O)cc1
2.75% and 4.18%: max response [8]
inactive: Potency [20] | Potency [1] | Potency [2] | Potency [3] | Potency [4] | Potency [5] | outcome [6] | outcome [7] | outcome [9] | activity change % (negative = inhibition) [10] 3.66% | activation [14] -0.565% and 0.101% | Potency [11] | Potency [12] | outcome [15] | activation [16] 1.65% and -0.822% | Potency [17] | Potency [13] | max response [18] -0.798% and -1.94% | outcome [19]
